PAFAH1B2 FP inh: PAFAH1B2 (human) inhibition; P68402; recombinant PAFAH1B2, FP-rhodamine activity probe, fluorescence polarization; inhibition, % at 3.39 µM; 340,000 tested, 1.2% active; AID 492953;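 active = inhibition above the mean of all tested compounds plus 3 SD, cut at about 24% in these data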;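 note: 0% = enzyme with DMSO and 100% = wells lacking PAFAH1B2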
PP5 inh: PP5 (human) phosphatase inhibition; purified PP5c, OMFP substrate fluorescence; inhibition, % at 6.7 µM; 320,000 tested, 0.18% active; AID 1987;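 active = inhibition above the campaign's mean inhibition across all tested compounds plus 3 SD, cut at about 9.5% in these data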;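 note: 0% = DMSO only and 100% = 100 µM cantharidin control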
Target sequence (P53041 whole entry, looked up): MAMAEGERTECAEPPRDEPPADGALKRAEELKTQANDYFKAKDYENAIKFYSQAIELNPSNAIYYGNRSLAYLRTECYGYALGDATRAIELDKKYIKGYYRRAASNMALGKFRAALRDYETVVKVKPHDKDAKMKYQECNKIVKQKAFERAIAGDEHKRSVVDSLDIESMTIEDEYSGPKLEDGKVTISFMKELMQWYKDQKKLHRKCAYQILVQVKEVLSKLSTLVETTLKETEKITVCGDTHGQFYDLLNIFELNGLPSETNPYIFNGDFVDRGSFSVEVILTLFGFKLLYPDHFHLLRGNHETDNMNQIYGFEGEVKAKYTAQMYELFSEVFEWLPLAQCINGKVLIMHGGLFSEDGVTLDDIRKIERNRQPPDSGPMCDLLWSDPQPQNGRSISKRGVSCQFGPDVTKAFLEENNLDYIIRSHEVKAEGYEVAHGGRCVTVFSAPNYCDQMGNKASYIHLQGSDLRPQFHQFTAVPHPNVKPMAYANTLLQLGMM
Fh CTSL1 inh: blocks F. hepatica cathepsin L1 in PFM18AAP counter-screen. recombinant F. hepatica cathepsin L1, Z-Leu-Arg-MCA fluorescence. inhibition, % at 5.96 µM. 300,000 tested, 0.49% active. AID 1906;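 active = inhibition above the mean of all tested compounds plus 3 SD, set per screening campaign, cut at about 17% in these data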;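 note: 0% = plate median of test compound wells and 100% = 1 µM Z-Phe-Ala-diazomethylketone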
PAFAH2 FP inh: inhibitors of human PAFAH2. Q99487. recombinant PAFAH2, FP-rhodamine activity probe, fluorescence polarization. inhibition, % at 3.39 µM. 340,000 tested, 0.99% active. AID 492956;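 active = inhibition above the mean over all tested compounds plus 3 SD, cut at about 30% in these data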;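 note: inhibitors block probe labeling of enzyme so polarization drops; 0% = enzyme with DMSO and 100% = wells lacking PAFAH2 protein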
pPAFAH inh: inhibitors of human plasma PAF acetylhydrolase (pPAFAH). Q13093. recombinant pPAFAH, FP-rhodamine probe fluorescence polarization. inhibition, % at 3.39 µM. 330,000 tested, 1.5% active. AID 463082;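 active = inhibition above the mean inhibition across the screen plus 3 SD, cut at about 25% in these data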;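 note: inhibitors block binding of the rhodamine activity-based probe so polarization drops; 0% = enzyme with DMSO and 100% = wells lacking pPAFAH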
PAFAH1B3 FP inh: PAFAH1B3 (human) inhibition. Q15102. recombinant PAFAH1B3, FP-rhodamine probe, fluorescence polarization. inhibition, % at 3.39 µM. 340,000 tested, 0.28% active;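 active = inhibition above the screen-wide average of all tested compounds plus 3 SD, cut at about 25% in these data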;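 note: 0% = enzyme with DMSO only and 100% = wells lacking PAFAH1B3 protein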
PAFAH2 FP conf: confirmation of human PAFAH2 inhibitors | shares compounds with PAFAH2 FP inh | recombinant PAFAH2, FP-rhodamine activity probe, fluorescence polarization | inhibition, % at 3.39 µM | 2,300 tested, 65% active | AID 493030;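 active = mean inhibition over three repeats above a set limit taken from the earlier primary screen, cut at about 30% in these data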;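 note: inhibitor blocks binding of rhodamine activity probe so polarization falls; 0% = enzyme with DMSO and 100% = wells lacking PAFAH2 protein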
The depositor's hits bear a star; . = no result given. This is a sample that favours compounds with a hit; in the whole collection about 3% have one here.

SMILES	PAFAH1B2 FP inh	PP5 inh	Fh CTSL1 inh	PAFAH2 FP inh	pPAFAH inh	PAFAH1B3 FP inh	PAFAH2 FP conf
O=C(COC(=O)CCC(NC(=O)OCc1ccccc1)C(=O)OCC(=O)Nc1ccccc1)Nc1ccccc1 (configuration not stated)	6	5	-16	70*	3	-8	84*
Cc1ccc(NC(=O)CSC2=C(C#N)C(c3ccco3)CC(=O)N2)cc1 (configuration not stated)	-5	2	6	5	0	8	.
CCOC(=O)Cn1cc(C#N)c2ccccc21	4	1	-1	-9	3	4	.
O=C(COC(=O)c1n[nH]c2ccccc12)Nc1ccc(Cl)cc1[N+](=O)[O-]	9	2	1	73*	-8	1	64*
Cc1cccc(C)c1N(CC(=O)NCc1ccccc1)C(=O)c1csnn1	1	0	-2	7	-4	-2	.
Cc1cccc([N+](=O)[O-])c1NC(=O)COC(=O)C1CC2CCCC(C1)C2=O (configuration not stated)	3	1	2	9	3	6	.
C=CCn1c(C)cc(C(=O)CSc2nnc3n(CCC)c(=O)c4ccccc4n23)c1C	8	.	.	0	.	0	.
COc1cc(/C=C/C(=O)OCC(=O)NCc2ccco2)ccc1O	4	-1	2	66*	6	4	46*
CC(=O)NS(=O)(=O)c1ccc(NS(=O)(=O)c2ccc(F)cc2)cc1	4	0	0	8	0	7	.
CCn1cc(C(=O)O)c(=O)c2cc(F)c(N/N=C/c3ccccc3[N+](=O)[O-])cc21	-8	-1	-1	7	3	5	.
COc1ccc(N2CCN(C(=S)NCCc3ccccc3)CC2)cc1	0	2	-3	-12	6	2	.
Cc1nc2c(nc1C)C(=O)c1ccccc1C2=O	4	.	.	4	.	8	.
N/C(=N\OC(=O)c1ccccc1)c1ccncc1	3	-1	-3	0	3	0	.
COc1ccc(Br)cc1C1Nc2cccc3cccc(c23)N1	-3	5	-5	12	5	4	.
CC(=O)OC1CC2(C)/C(=N\O)CCC2C2CCc3cc(O)ccc3C12 (configuration not stated)	5	.	.	3	.	8	.
COc1ccccc1CC(=O)Nc1cc(Cl)ccc1O	4	0	3	83*	3	4	80*
NS(=O)(=O)c1cccc(NC(=O)COC(=O)c2ccccc2C(=O)c2ccccc2)c1	-3	1	.	54*	8	-4	51*
Cc1ccc(C(=O)Cn2c(=N)n(N)c3ccccc32)cc1	5	1	-2	-2	-2	-4	.
O=C(COC(=O)c1ccc(Cl)nc1)Nc1cc(S(=O)(=O)N2CCCCC2)ccc1Cl	0	-1	-8	38*	3	6	13
CCc1c(C)nc2cc(-c3cccc(Br)c3)[nH]n2c1=O	1	-3	1	-3	-4	-6	.
COc1cccc(/C=C/C(=O)OCC(=O)Nc2cccc(S(=O)(=O)N3CCOCC3)c2)c1OC	1	-1	-4	59*	3	-2	58*
Cc1ccc2c(c1)-n1c(nc3ccccc3c1=O)C(CC(C)C)NC2=O (configuration not stated)	.	.	.	.	3	.	.
Cc1ccnn1-c1ccc(C(=O)OCC(=O)Nc2ccc(F)cc2)cc1	4	.	.	55*	.	0	60*
COc1cc(C=C2C(=O)c3ccccc3C2=O)cc(OC)c1	-3	1	-2	16	0	2	.
C=CCNC(=O)/C(C#N)=C/c1ccccc1Cl	-4	1	8	4	-5	-4	.
SMILES	PAFAH1B2 FP inh	PP5 inh	Fh CTSL1 inh	PAFAH2 FP inh	pPAFAH inh	PAFAH1B3 FP inh	PAFAH2 FP conf
Cc1ccc(C(=O)OCC(=O)NCc2cccs2)s1	2	.	.	65*	.	1	57*
O=C(COC(=O)C1CC1)NCc1ccccc1Cl	5	-2	-5	58*	5	0	52*
O=C(NC1CCCCC1)C(c1ccncc1)N(C(=O)Cn1nnc(-c2cccs2)n1)C1CCCC1 (configuration not stated)	-1	3	-15	62*	6	-4	54*
CC(=O)Nc1cccc(C(=O)OCC(=O)Nc2ccc(Cl)cn2)c1	1	-2	-10	44*	-2	3	33*
CC(C)c1ccc(NC(=O)COC(=O)C2CCCCC2)cc1	2	4	.	45*	7	2	29
O=C(COC(=O)C1CCC(=O)N1)Nc1cccc([N+](=O)[O-])c1 (configuration not stated)	4	.	.	-10	-1	11	.
O=C(COC(=O)/C=C/c1ccc(F)cc1)NC1CCCCCC1	0	.	.	89*	12	3	81*
O=C(COC(=O)/C=C/c1cccs1)Nc1cccc(S(=O)(=O)N2CCOCC2)c1	0	1	-6	68*	4	0	56*
O=C(Nc1ccc(S(=O)(=O)N2CCCCCC2)cc1)c1[nH]ncc1[N+](=O)[O-]	7	0	-4	4	16	4	.
O=S(=O)(c1cccs1)N1CCC2(CC1)OCCN2S(=O)(=O)c1ccccc1	13	2	3	21	2	15	.
O=C(COC(=O)c1ccccc1SCC(=O)N1CCCC1)NC1CCCCC1	2	1	-1	83*	4	4	73*
COc1ccc(-c2noc3c2-c2nc(-c4cccc(C)c4)sc2CC3)cc1	-4	0	-1	-11	0	-9	.
CCCCN(C(=O)c1ccncc1)c1c(N)n(CCC)c(=O)[nH]c1=O	3	.	.	2	-5	2	.
CC(C)NC(=S)N/N=C/c1cc(Br)ccc1O	8	5	1	32*	14	6	32*
O=C(NCc1ccccc1)c1ccc(NC(=O)C2CCC2)cc1	-1	.	.	0	.	10	.
O=C(OCC(=O)C12CC3CC(CC(C3)C1)C2)c1ccc(CO)cc1	18	-1	.	80*	0	5	83*
CCOC(=O)N1CCC(N2CCCC(CO)(Cc3cccc(OC)c3)C2)CC1 (configuration not stated)	0	2	-1	3	-1	-2	.
CC(c1ccncn1)N(C)C(=O)c1ccc2oc(Cc3ccccc3)nc2c1 (configuration not stated)	-3	1	-4	36*	1	6	27
CCc1cc2c(=O)oc(-c3ccc(Br)cc3)nc2s1	-2	.	.	78*	.	0	67*
Cc1c(CCC(=O)NC2CC2)c(=O)oc2cc(O)ccc12	4	4	5	-1	0	4	.

Assay outcomes as filed in PubChem BioAssay.
